Data taken from PubChem BioAssay AID2536 (National Center for Advancing Translational Sciences (NCATS), 2010).

molecular target: Pyruvate kinase PKM (Homo sapiens) (UniProt P14618); assay: Secondary Concentration-Response Assay for Activators of Human Muscle isoform 1 Pyruvate Kinase: for Probe SAR; conditions: purified hPK-M1, ATP production, Kinase-Glo luminescence
Excerpt: NIH Chemical Genomics Center [NCGC]
Matthew G. Vander Heiden, M.D., Ph.D. [Harvard Medical School, 77 Avenue Louis Pasteur, Boston, MA 02115]
Human pyruvate kinase […] (hPK-M1) enzyme was supplied as a highly purified (>95% pure) preparation from Harvard Medical School and assayed for its ability to generate ATP from ADP using phosphoenolpyruvate (PEP) as a substrate. ATP generation was detected in a coupled reaction by luciferase-mediated luminescence, an ATP-dependent process. Pyruvate kinase substrates, PEP and ADP, were present in the assay at Km and approximately 10-fold below Km respectively. The enzyme was assayed at an intermediate level of activity to screen for both inhibitors and activators.
NCGC Assay Protocol Summary for M1-isoform:
Three uL of substrate mix (at r.t.) in assay buffer (50 mM Imidazole pH7.2, 50 mM KCl, 7 mM MgCl2, 0.01% Tween 20, 0.05% BSA) was dispensed into white solid bottom 1,536 well microtiter plates so that the final concentrations of substrates in the assay were 0.1 mM ADP and 0.5 mM PEP. 23 nL of compound were delivered by a pin tool and 1 uL of enzyme mix (final concentration of 1 nM) in assay buffer (4 degree Celsius) was added. Plates were incubated at room temperature for 1 hour. Two uL of detection mix (Kinase-Glo, Promega; at 4 degree Celsius protected from light) was added and luminescence read by a ViewLux (Perkin Elmer) at 1 second exposure/plate. Data were normalized to the uninhibited (row 31). Additionally, a no enzyme and 5-fold enzyme control was dispensed in row 32, split equally between the two conditions.

Chain of Pyruvate kinase PKM (Homo sapiens) (P14618 whole entry, looked up, canonical isoform): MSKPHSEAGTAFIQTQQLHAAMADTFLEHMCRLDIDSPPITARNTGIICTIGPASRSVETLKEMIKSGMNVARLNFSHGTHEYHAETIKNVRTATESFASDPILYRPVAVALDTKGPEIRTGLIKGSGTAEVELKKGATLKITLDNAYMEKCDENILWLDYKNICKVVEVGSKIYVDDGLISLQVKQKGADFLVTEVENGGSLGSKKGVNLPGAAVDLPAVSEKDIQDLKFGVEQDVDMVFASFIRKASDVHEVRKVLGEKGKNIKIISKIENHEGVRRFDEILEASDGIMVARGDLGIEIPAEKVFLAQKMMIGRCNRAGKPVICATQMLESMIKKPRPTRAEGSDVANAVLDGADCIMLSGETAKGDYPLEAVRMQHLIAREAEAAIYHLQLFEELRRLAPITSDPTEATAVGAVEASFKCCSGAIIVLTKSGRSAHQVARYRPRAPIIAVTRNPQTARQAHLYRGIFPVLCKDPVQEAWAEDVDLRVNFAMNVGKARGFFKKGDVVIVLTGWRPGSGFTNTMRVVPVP

Max response, inactive:
O=C1CCc2cc([S+](=O)([O-])Nc3ccc(N[S+](=O)([O-])c4ccc5c(c4)CCC(=O)N5)cc3)ccc2N1 -0.299%
Cc1ccc(NS(=O)(=O)c2ccc3c(c2)CCC(=O)N3)cc1Cl 8.72%
O=C1CCc2cc(S(=O)(=O)Nc3ccc(Cl)c(Cl)c3)ccc2N1 4.63%
Cc1cc2c(s1)c1cnn(Cc3cc(F)c(F)cc3F)c(=O)c1n2C -8.12%
N#Cc1ccc(NS(=O)(=O)c2ccc3c(c2)CCC(=O)N3)cc1 5.23%
Cc1c(Cl)cccc1NS(=O)(=O)c1cc2c(cc1Cl)CCC(=O)N2 0.521%
Cc1ccc(NS(=O)(=O)c2cc3c(cc2Cl)CCC(=O)N3)cc1Cl 4.8%
Cc1ccc(NS(=O)(=O)c2cc3c(cc2F)NC(=O)CC3)cc1Cl 4.95%
Cc1ccc(NS(=O)(=O)c2cc3c(cc2N(C)C)CCC(=O)N3)cc1C -0.287%
CNc1cc2c(cc1S(=O)(=O)Nc1ccc(C)c(C)c1)CCC(=O)N2 -0.656%
O=C1CCc2cc(S(=O)(=O)Nc3ccc(Cl)c(Cl)c3)c(F)cc2N1 2.68%
COc1cccc(Cn2ncc3c4sc(SC)cc4n(C)c3c2=O)c1 13.2%
O=C1CCc2cc(S(=O)(=O)Nc3cccc(Oc4ccccc4)c3)ccc2N1 -2.73%
CNc1cccc(S(=O)(=O)N2CCCN(S(=O)(=O)c3ccc4c(c3)OCCO4)CC2)c1 3.54%
O=C1CCc2cc(S(=O)(=O)Nc3ccc4ncccc4c3)ccc2N1 -1.75%
Cc1cc2c(s1)c1cnn(Cc3c(Cl)ccc(C)c3F)c(=O)c1n2C 4.91%
Cc1ccc(NS(=O)(=O)c2cc3c(cc2N2CCC2)NC(=O)CC3)cc1C -7.63%
Cc1cc(NS(=O)(=O)c2ccc3c(c2)CCC(=O)N3)ccc1F 2.58%
COc1cccc(Cn2ncc3c4sc(S(C)=O)cc4n(C)c3c2=O)c1 (stereo not given) 3.1%
O=C1CCc2cc(S(=O)(=O)Nc3ccc4c(c3)CCC4)ccc2N1 -1.18%
CSc1cc2c(s1)c1cnn(Cc3cccc(N)c3)c(=O)c1n2C 7.82%
Cc1ccc(NS(=O)(=O)c2ccc3c(c2)CC(=O)N3)cc1C 23.4%
Cc1ccc(NS(=O)(=O)c2ccc3c(c2)C(Cl)(Cl)C(=O)N3)cc1C 0.115%
Cc1cc2c(s1)c1cnn(Cc3cc(F)ccc3F)c(=O)c1n2C 4.73%
Cc1ccc(Cl)cc1NS(=O)(=O)c1cc2c(cc1F)NC(=O)CC2 -4.17%
Cc1ccc(Cl)cc1NS(=O)(=O)c1cc2c(cc1Cl)CCC(=O)N2 1.5%
CN(C)c1cccc(S(=O)(=O)N2CCCN(S(=O)(=O)c3ccc4c(c3)OCCO4)CC2)c1 1.92%
Cc1c(Cl)cccc1NS(=O)(=O)c1cc2c(cc1F)NC(=O)CC2 0.151%
Cc1ccc(NS(=O)(=O)c2ccc3c(c2)CCC(=O)N3)cc1F 0.0639%
Nc1cccc(S(=O)(=O)N2CCCN(S(=O)(=O)c3ccc4c(c3)OCCO4)CC2)c1 -0.314%
N#Cc1cccc(NS(=O)(=O)c2ccc3c(c2)CCC(=O)N3)c1 -2.21%
O=C1CCc2cc(S(=O)(=O)Nc3cccc(B(O)O)c3)ccc2N1 -3.5%
O=C1CCc2cc(S(=O)(=O)Nc3cccc(Br)c3)ccc2N1 -2.97%
Cc1ccc(NS(=O)(=O)c2ccc3c(c2)N(C)C(=O)CO3)cc1C 1.15%
Cc1ccc(N[S+](=O)([O-])c2cc3c(cc2CCc2ccccc2)NC(=O)CO3)cc1C -3.27%
O=C1CCc2cc([S+](=O)([O-])NC3CCOCC3)ccc2N1 -5.17%
Cc1cc(NS(=O)(=O)c2ccc3c(c2)CCC(=O)N3)ccc1Cl -0.197%
O=C1CCc2cc(Cl)c(S(=O)(=O)Nc3ccc(Cl)c(Cl)c3)cc2N1 1.66%
Cc1cc2c(s1)c1cnn(Cc3ccccc3F)c(=O)c1n2C -9.51%
Cn1c2cc(S(C)=O)sc2c2cnn(Cc3cccc(N)c3)c(=O)c21 (stereo not given) 2.91%
